Only a selection was taken, and hits are over-represented in it overall.
Pf Dd2 inh – blocks in vitro growth of P. falciparum Dd2. P. falciparum Dd2 growth, SYBR Green, 72 h. Potency, µM (highest dose often 28.9 µM), for inactives: at the top dose activity, negative = inhibition, usual class: inhibitors. 4.3% of 120,000 active. AID 1347417; active = well fitted inhibition curve with a large enough effect;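 also: plate controls were DMSO vehicle for no effect and reference drug for full effect; nearly all actives have a fitted effect of over 65% in size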
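Readout: SYBR Green fluorescence, 485 nm excitation, 535 nm emission, after ~16 h lysis at 37C. Before that, Dd2-infected red cells (2.5% hematocrit) grew 72 h with compound, 29 uM top final concentration.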
* hit, by the source's call; [ ] = another dose, or the depositor's remark. Potency is read from the fitted curve at half-maximal effect.

What do the screens show for `CC(=O)Nc1ccc(CN2CCn3c(nnc3-c3cccnc3)C2)cc1`?
Pf Dd2 inh: inactive

Results for O=C(Cn1c(=O)oc2ccccc21)NCc1ccc(Cl)cc1 ?
Pf Dd2 inh: 6%

What do the screens show for `CCOc1cc(C(=O)Nc2ccc(-c3cn4cccnc4n3)cc2)cc(OCC)c1OCC`?
Pf Dd2 inh: -17%

How did Cc1cc(C)cc(Nc2cc(C(=O)NCCCN(C)C3CCCCC3)c3ccccc3n2)c1 do in these assays?
Pf Dd2 inh: 6.3µM*

What do the screens show for `CCc1nc(-c2c3n(c(=O)n(Cc4ccc(C(=O)OC)o4)c2=O)CCCC3)no1`?
Pf Dd2 inh: -12%

What do the screens show for `O=[S+]([O-])(Nc1cccnc1)c1ccc2c(c1)OCCN(Cc1ccccc1F)C2`?
Pf Dd2 inh: -18%[44.1 µM]

What do the screens show for `COc1cccc(C(=O)Nc2ccc3c(N4CCOCC4)ncnc3c2)c1`?
Pf Dd2 inh: -17%

How did CCOC(=O)c1nc(Nc2ccc(C(=O)OC(C)C)cc2)c2ccccc2n1 do in these assays?
Pf Dd2 inh: 3.2µM*

Results for O=C(Nc1cccnc1)[C@@H]1C[C@@H](c2ccc(F)cc2)N(Cc2ccccc2)C1 ?
Pf Dd2 inh: 7.1µM*

What do the screens show for `Fc1ccc2c(c1)nc1n2[C@@H](CNC2CCC2)COC1`?
Pf Dd2 inh: -16%[44.1 µM]

How did CCN(CC)C(=O)C(NC(=O)c1ccc(OC)cc1)C1CCN(C(C)=O)CC1 (stereo not drawn) do in these assays?
Pf Dd2 inh: 11%

How did CCOC(=O)c1c(C)[nH]c(C)c1S(=O)(=O)NCC(=O)N1CCN(c2ccccc2F)CC1 do in these assays?
Pf Dd2 inh: inactive

How did CCc1nnc2n1N(C(C)=O)C(c1ccc(C(C)(C)C)cc1)=C(C(C)=O)S2 do in these assays?
Pf Dd2 inh: 3.2µM*

Results for CS(=O)(=O)N1CCOc2ccc(CCC(=O)N3CCCCC3)cc2C1 ?
Pf Dd2 inh: inactive

How did CC(C)CCNC(=O)C1N(C(C)C)C(=O)C12CCCCC2 (stereo not drawn) do in these assays?
Pf Dd2 inh: inactive

Results for Cc1ccc(C(=O)NC2(C(F)(F)F)N=C(c3ccccc3)N(Cc3ccccc3)C2=O)cc1 (stereo not drawn) ?
Pf Dd2 inh: inactive

How did Cc1cc(OCC(=O)Nc2cc(-c3nc4ncccc4o3)ccc2C)ccc1Cl do in these assays?
Pf Dd2 inh: 10µM*

How did CCc1noc(-c2ccn3c(CNC(=O)Cc4ccc(C)cc4)nnc3c2)n1 do in these assays?
Pf Dd2 inh: inactive

Results for CC1CCC2(CC1)NC(=O)N(CC(=O)NC(C)(C)C)C2=O (stereo not drawn) ?
Pf Dd2 inh: 1%

Results for COc1ccccc1C(O)c1nc(Nc2ccc(C(C)C)cc2)n[nH]1 (stereo not drawn) ?
Pf Dd2 inh: inactive

Results for Cc1cc(-c2ccc(C)c(S(=O)(=O)NCC3CCN(Cc4ccccc4F)CC3)c2)on1 ?
Pf Dd2 inh: inactive

How did Cc1cc(N)n(CC(=O)N2CC[C@@]3(O)CCN(S(C)(=O)=O)C[C@H]3C2)n1 do in these assays?
Pf Dd2 inh: -6%

What do the screens show for `COc1ccc(-c2nc(-c3nnn4c3COC(c3ccc(C)cc3)C4)no2)cc1` (stereo not drawn)?
Pf Dd2 inh: 29%

Results for CN(Cc1cccc(C(F)(F)F)c1)C(=O)c1ccccc1 ?
Pf Dd2 inh: inactive

What do the screens show for `CCN1CCC2(Cc3ccccc3CN(C(=O)Cc3ccc(OC)cc3)C2)C1` (stereo not drawn)?
Pf Dd2 inh: 8.9µM*

How did COc1cccc(CN2C[C@@H](CO)[C@H](NC(=O)C3CC3)C2)c1OC do in these assays?
Pf Dd2 inh: -21%

What do the screens show for `CC(C)CNC(=O)C1(CCO)CC12CCOCC2` (stereo not drawn)?
Pf Dd2 inh: -6%

How did CCc1ccc(C(=O)c2cn(CC(=O)Nc3ccc(Cl)cc3)c3cc4c(cc3c2=O)OCO4)cc1 do in these assays?
Pf Dd2 inh: -28%

How did CCOc1ccccc1C1NC(=O)N(CC(=O)Nc2cccc(C(F)(F)F)c2)C2=C1C(=O)OC2 (stereo not drawn) do in these assays?
Pf Dd2 inh: -9%

Results for Cc1cccc(NC(=O)c2c(C)oc3ncnc(N4CCCCC4)c23)c1C ?
Pf Dd2 inh: -7%

How did O=C([C@@H]1C[C@H](Oc2ccccc2)CN1C(=O)C1CCCC1)N1CCOCC1 do in these assays?
Pf Dd2 inh: 6%

Results for O=C(c1ccc(F)cc1)N1CC(Oc2cccc(-c3nc(-c4ccccc4)no3)c2)C1 ?
Pf Dd2 inh: 1%[5.79 µM]

How did O=C(NC1CCCC1)c1ccc(CSc2nc3cccnc3n2Cc2cccc(F)c2)cc1 do in these assays?
Pf Dd2 inh: -10%

How did CC(=O)N1CCN(C(=O)C[C@@H]2c3nc(-c4ccsc4)sc3C[C@@H]3[C@](C)(CO)[C@H](O)CC[C@]32C)CC1 do in these assays?
Pf Dd2 inh: -49%

What do the screens show for `CC(=O)N1CCC2(CC1)C(=O)NN=C2c1ccncc1`?
Pf Dd2 inh: 12%[44.1 µM]

How did COc1ccc(-n2cc(C(=O)NCCc3ccc(C)cc3)c3ccccc3c2=O)cc1 do in these assays?
Pf Dd2 inh: inactive

What do the screens show for `Cn1cccc1CN1CCC2(C1)C(=NC1CCCC1)NC(=O)N2c1cc(F)cc(F)c1` (stereo not drawn)?
Pf Dd2 inh: 8.9µM*

Results for O=C(N1CCCC1)N1CCn2c(nnc2C2CCCN2)C1 (stereo not drawn) ?
Pf Dd2 inh: 14%

How did c1cc(-c2nc3c(c(NCc4cn5c(n4)SCC5)n2)CCNCC3)ccn1 do in these assays?
Pf Dd2 inh: -3%

Results for COc1cc(CN2CCN(Cc3cccc(SC)c3)CC2CCO)cc(OC)c1 (stereo not drawn) ?
Pf Dd2 inh: -6%

Results for CN1CCN(Cc2nc(C3(O)CCN(CC4CC4)CC3)cs2)CC1 ?
Pf Dd2 inh: 17%[44.1 µM]

What do the screens show for `CN(C)CCC(=O)N1Cc2ccccc2CC2(CCCN(CC3CCOCC3)C2)C1` (stereo not drawn)?
Pf Dd2 inh: -10%

What do the screens show for `CN1CC(=O)N(C2CCCNC2)Cc2c1ncnc2N1CCC(N2CCOCC2)CC1` (stereo not drawn)?
Pf Dd2 inh: -1%

What do the screens show for `c1cncc(CN2CCC(Oc3nccnc3N3CCc4ccccc43)C2)c1` (stereo not drawn)?
Pf Dd2 inh: 3.5µM*

How did O=C(c1ccc(F)cc1F)N1CCCN(c2cc(-c3ccccc3)[nH]n2)CC1 do in these assays?
Pf Dd2 inh: inactive

What do the screens show for `O=C(O)C1CC2(CCN(C(=O)CCCn3ccnc3)CC2)CN1` (stereo not drawn)?
Pf Dd2 inh: -5%

What do the screens show for `CCN(C)Cc1nc(C2CCOCC2)nn1CC1COCCO1` (stereo not drawn)?
Pf Dd2 inh: -9%

What do the screens show for `Cc1oc2ccc(O)c(CN(C)Cc3ccccc3)c2c1C(=O)Nc1cccc(Cl)c1C`?
Pf Dd2 inh: 3.2µM*

Results for CN(C)CCNC(=O)C1(CCO)CC12CCOCC2 (stereo not drawn) ?
Pf Dd2 inh: 28%

Results for CCCOCc1cc(CN2CCN(c3cccc(Cl)c3)CC2)c(O)c2ncccc12 ?
Pf Dd2 inh: 3.2µM*

Results for COCCN1C(=O)c2ccccc2C(C(=O)N2CCC(C)CC2)C12CCCC2 (stereo not drawn) ?
Pf Dd2 inh: -8%

How did COc1ccc(-c2cc(C[C@H]3CNCC[C@H]3CC(=O)N3CCN(c4ccccc4)CC3)no2)cc1 do in these assays?
Pf Dd2 inh: -7%

What do the screens show for `CCN(CC)C(=O)C1=C(C)Nc2nc3ccccc3n2C1c1ccc(Cl)cc1` (stereo not drawn)?
Pf Dd2 inh: -10%

Source: PubChem (National Center for Advancing Translational Sciences (NCATS))
